MEKK2 WT-MEK5: raises or lowers MEK5 binding to wildtype human MEKK2 PB1 domain; Q9Y2U5; bead flow cytometry, Alexa488-MEK5 binding to MEKK2 WT; actives lie on both sides; binding response (% of control), % at 10 µM; 290,000 compounds, 1.1% hits; AID 1531; in the data active = binding response below about 67% or above about 130%
GRK2 inh: blocks RNA aptamer binding to human GRK2. inhibition of aptamer binding, % at 10 µM. P25098. AID 488847. 330,000 compounds, 0.59% hits. bead flow cytometry, FAM-aptamer displacement from GRK2;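 active = inhibition of aptamer binding above 40%, roughly 3 SD of noise, on plates passing a quality check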;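 also: median bead fluorescence of bound FAM aptamer so fluorescent compounds give negative values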
MEKK2mut PB1 HTS: signal of MEK5 binding to mutant human MEKK2 PB1 domain; bead flow cytometry, Alexa488-MEK5 binding to MEKK2 mutant; percent response, % at 10 µM; 290,000 compounds, 0.35% hits; AID 1530; in the data active = percent response above about 24%, passing the limit was not always enough
Beta2AR agonist: agonists of human beta-2 adrenergic receptor inducing internalization | Am2.2-beta2AR cells, FAP receptor internalization, flow cytometry | response, % (no concentration beside the values) | 340,000 compounds, 0.43% hits | AID 504454;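 active = response above a set limit, near 3 SD of response in nonfluorescent compounds, cut at about 42% in these data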
MEKK3 PB1 HTS: raises or lowers MEK5 binding to the human MEKK3 PB1 domain | binding response (% of control), % at 10 µM | Q99759 | bead-based flow cytometry, Alexa488-MEK5 binding to MEKK3; actives lie on both sides; 0 = blocked by unlabeled MEK5, 100 = vehicle | 290,000 compounds, 1.4% hits;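 active = binding response more than 3 SD above or below the average of its plate-row segment, actives on both sides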;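 also: Alexa488 bead fluorescence after subtracting the streptavidin-only scavenger bead signal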
Target sequence (Q99759 whole entry, looked up, the tested form may be a part): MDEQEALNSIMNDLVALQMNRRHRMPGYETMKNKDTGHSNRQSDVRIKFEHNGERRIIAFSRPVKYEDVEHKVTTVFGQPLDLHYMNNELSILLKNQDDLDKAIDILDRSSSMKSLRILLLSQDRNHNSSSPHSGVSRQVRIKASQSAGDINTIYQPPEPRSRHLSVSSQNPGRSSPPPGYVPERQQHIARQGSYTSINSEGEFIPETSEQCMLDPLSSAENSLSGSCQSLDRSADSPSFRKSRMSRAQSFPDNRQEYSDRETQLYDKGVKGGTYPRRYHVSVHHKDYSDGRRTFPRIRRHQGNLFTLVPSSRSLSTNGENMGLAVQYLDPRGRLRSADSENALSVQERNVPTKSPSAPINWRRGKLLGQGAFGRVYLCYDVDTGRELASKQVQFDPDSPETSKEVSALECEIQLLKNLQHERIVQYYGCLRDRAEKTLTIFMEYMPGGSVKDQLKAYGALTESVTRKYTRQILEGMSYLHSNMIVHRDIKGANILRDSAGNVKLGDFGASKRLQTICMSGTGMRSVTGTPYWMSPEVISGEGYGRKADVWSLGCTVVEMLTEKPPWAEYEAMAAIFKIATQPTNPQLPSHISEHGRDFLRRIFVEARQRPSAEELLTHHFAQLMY
MEKK2wt confirm: raises or lowers MEK5 binding to wildtype human MEKK2, retest; binding response (% of control), % at 10 µM; AID 1892; 5,900 compounds, 2.4% hits; bead flow cytometry, Alexa488-MEK5 binding to MEKK2 WT; actives lie on both sides; shares compounds with MEKK3 PB1 HTS; in the data active = binding response below about 16% or above about 210%; inactive = in between
MEKK2mut-MEK5: signal of MEK5 binding to mutant human MEKK2, retest | shares compounds with MEKK3 PB1 HTS | bead flow cytometry, Alexa488-MEK5 binding to MEKK2 mutant | percent response, % at 10 µM | 5,900 compounds, 2% hits; in the data active = percent response mostly above about 71%, no sharp cut-off; inactive = mostly below about 38%;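 also: higher means compound restores mutant binding toward wildtype level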
MEKK3 confirm: confirmation of inhibitors of MEK5 binding to human MEKK3. shares compounds with MEKK3 PB1 HTS. bead flow cytometry, Alexa488-MEK5 binding to MEKK3; stronger effect = lower value. binding response (% of control), % at 10 µM. 5,900 compounds, 1.8% hits. AID 1894;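 active = binding response below 72% of control, or above a set upper limit, though filed actives all read lower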;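 also: 100% = DMSO only wells and 0% = binding blocked by excess unlabeled MEK5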
* = called active by the depositor; / = not tested or not shown; [ ] = dose if it differs, or a comment. Compounds with a hit are over-represented: about 2.9% of the library has one in this group of screens.

SMILES | MEKK2 WT-MEK5 | GRK2 inh | MEKK2mut PB1 HTS | Beta2AR agonist | MEKK3 PB1 HTS | MEKK2wt confirm | MEKK2mut-MEK5 | MEKK3 confirm
Cn1c(CNC(=O)C(Cc2ccccc2)NC(=O)c2ccccc2F)cc(=O)n(C)c1=O (configuration not stated) | 99 | 6 | -2 | 9 | 98 | / | / | /
c1ccc(-c2ccccc2OCCCCN2CCCCCC2)cc1 | 120 | 0 | 9 | 7 | 101 | / | / | /
CC(C)C[C@H](NC(=O)C1CCN(C(=O)[C@H](Cc2ccccc2)NC(=O)OC(C)(C)C)CC1)C(=O)O | 105 | 0 | 9 | -11 | 107 | / | / | /
COc1cccc(CN2CC(C(=O)NCc3cccc(N4CCCC4)c3)CCC2=O)c1 (configuration not stated) | 98 | 0 | 3 | -6 | 99 | / | / | /
O=C(CN1CCC(C(O)(c2ccccc2)c2ccccc2)CC1)Nc1cc(Cl)ccc1Cl | 78 | 2 | -14 | 11 | 72*[inhibitor] | 98 | -2 | 104
Cc1nnc(NC(=O)C2CCN(S(=O)(=O)c3ccc(F)c(Cl)c3)CC2)o1 | / | / | / | -7 | / | / | / | /
Cc1nnc(SCC(=O)NC(C)(C)C)n1CCc1ccccc1 | 98 | 3 | 3 | 2 | 95 | / | / | /
Cc1cc2cc(CNC(=S)NC3CCCCC3)ccc2[nH]1 | 108 | 2 | -1 | 1 | 115 | / | / | /
CC(C)CCNC(=O)c1cc2c(=O)n3ccccc3nc2s1 | 102 | 3 | 2 | -8 | 99 | / | / | /
O=C(Nc1ccc2c(c1)nc1n2CCN(C2CCCCC2)C1)c1ccco1 | 86 | / | -10 | 36 | 77 | / | / | /
Cc1nc2sccn2c(=O)c1CCN1CCC(=C(c2ccccc2)c2ccc(F)cc2)CC1 | 157* | 1 | 13 | / | 120 | 123 | 4 | 101
O=C(/N=C1/c2ccccc2CN1c1ccccc1)Nc1ccccc1 | 109 | 1 | 1 | -16 | 138* | 102 | 4 | 103
COc1ccc(-c2csc(NC(=O)C3CCCCN3S(=O)(=O)c3ccccc3)n2)cc1 (configuration not stated) | 90 | 2 | -6 | 16 | 80*[inhibitor] | 95 | -5 | 95
O=C(NC(=S)N1CCN(Cc2ccc3c(c2)OCO3)CC1)c1ccc(Cl)cc1 | 121 | 0 | 55* | 0 | 104 | 106 | 4 | 105
CS(=O)(=O)N1CCN(c2ccc([N+](=O)[O-])cc2C(F)(F)F)CC1 | 98 | 1 | 4 | -5 | 92 | / | / | /
CCOC(=O)Nc1cc(Br)c2c(c1)OCCO2 | -4.0*[inhibitor] | 0 | -20 | -3 | 0.0*[inhibitor] | 103 | 1 | 104
N#Cc1nc(-c2ccccc2)oc1NCCN1CCCCC1 | 3.0*[inhibitor] | 1 | -21 | 7 | 2.0*[inhibitor] | 108 | 2 | 104
Brc1ccc(Nc2ncnc3[nH]ncc23)cc1 | 68 | 11 | -30 | 2 | 73*[inhibitor] | 101 | 2 | 101
FC(F)(F)c1cccc(NC(=S)NCC(c2cccnc2)N2CCOCC2)c1 (configuration not stated) | 101 | 0 | 0 | 15 | 135* | 102 | -7 | 102
Cc1ccc2nc(Cl)c(C3CC(c4ccco4)=NN3S(C)(=O)=O)cc2c1 (configuration not stated) | 84 | 0 | -31 | -8 | 72*[inhibitor] | 104 | -3 | 105
CCN1CCN(Cc2ccc(NC(=O)c3cc(NC(=O)c4cc(C)on4)cc(OC)c3)cc2C(F)(F)F)CC1 | 193* | 0 | 30* | -2 | 113 | 144 | 30 | 106
Cc1ccc(C)c(C(=O)Nc2ccncc2)c1 | 108 | 0 | 1 | 7 | 105 | / | / | /
O=C(CCc1nnc(CCCCc2ccccc2)o1)NCCCc1cccnc1 | 9.0*[inhibitor] | 1 | -19 | 1 | 66 | 102 | 4 | 106
CS(=O)(=O)Nc1ccc(C2=NN(S(C)(=O)=O)C(c3ccc4c(c3)OCO4)C2)cc1 (configuration not stated) | / | 2 | / | -1 | 6.0*[inhibitor] | 70 | -7 | 72
COc1ccccc1C(=O)NCC(=O)NNC(=O)c1cccs1 | / | 0 | / | 3 | / | / | / | /
SMILES | MEKK2 WT-MEK5 | GRK2 inh | MEKK2mut PB1 HTS | Beta2AR agonist | MEKK3 PB1 HTS | MEKK2wt confirm | MEKK2mut-MEK5 | MEKK3 confirm
Cc1ccn2cc(-c3ccc(Br)cc3)nc2c1 | 97 | 0 | -4 | -8 | 95 | / | / | /
Cc1ccc(NC(=O)COc2ccccc2CNC(C)(C)CC(C)(C)C)cc1 | 141* | 0 | 16 | 19 | 105 | 137 | 17 | 105
CC(C)NC(=O)c1sc2nc(-c3cccs3)cc(-c3cccs3)c2c1N | 83 | 8 | -11 | / | 99 | / | / | /
Cc1ccc2c(C)c(C(=O)N3CCCC(C(N)=O)C3)oc2c1C (configuration not stated) | 98 | / | 1 | 0 | 102 | / | / | /
Nc1ccc2sc(N)nc2c1 | / | 0 | / | -4 | / | / | / | /
Cc1cccc(Nc2nnc(SCC(=O)NC3CCCc4ccccc43)s2)c1 (configuration not stated) | 3.0*[inhibitor] | 1 | -4 | 17 | 3.0*[inhibitor] | 104 | -4 | 100
COc1ccc(CNC(=O)CN(C)S(=O)(=O)c2ccccc2)cc1 | 98 | 6 | 0 | -3 | 98 | / | / | /
Cc1ccc(-c2cn3cccnc3n2)cc1NC(=O)c1cccs1 | 103 | 0 | 0 | -7 | 133* | 99 | -1 | 99
COc1ccc(NC(=O)c2nc[nH]c2C(=O)N2CCC(C)CC2)cc1 | 101 | 0 | -7 | -8 | 75*[inhibitor] | 100 | -1 | 101
CCC1(CC)C(=O)N(c2ccccc2)C(=N)N(c2ccccc2)C1=O | / | / | / | -6 | / | / | / | /
CC(O)CCc1nc2ccc(C(=O)O)cc2[nH]1 (configuration not stated) | / | 1 | / | 12 | / | / | / | /
C#CCOc1c(/C=C\c2nc(O)c([N+](=O)[O-])c(=O)[nH]2)cc(Br)cc1OC | 107 | 4 | 7 | -5 | 104 | / | / | /
CCOC(=O)C1CCN(C(=O)C2CCN(c3nnc(-n4cccc4)s3)CC2)CC1 | 102 | 2 | -1 | 1 | 100 | / | / | /
O=C(COc1cc2oc(=O)c3c(c2cc1Cl)CCC3)NCCCn1ccnc1 | 102 | 0 | 1 | 1 | 104 | / | / | /
O=C(Nc1ccc(F)cc1)c1ccc(CSc2ccccc2)o1 | 107 | 5 | 0 | -6 | 145* | 106 | 2 | 105
CCCCCCCCCC(=O)N[C@@H]1c2cc(OC)c(OC)cc2C[C@H]1OCc1ccccc1 | / | 0 | / | 9 | / | / | / | /
